An excerpt weighted towards active compounds, which were near 4.2% of everything screened.
hgDAF12 agonist: agonists of H. glycines DAF-12 nuclear receptor; HEK293 GAL4-hgDAF12 UAS-luciferase reporter, agonist luminescence; normalized to butyrate control; activation, % at 6.8 µM; actives 1.8% (n = 370,000); AID 687014;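 active = activation above a cutoff set at the mean of all screened compounds plus 3 SD, cut at about 10% in these data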;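 note: 0% = DMSO wells and 100% = sodium butyrate wells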
esBAF inh: blocks esBAF chromatin remodeling in mouse ES cells | Bmi1-luciferase knock-in reporter, 24 h; 100% = twice the neutral-well signal | reporter increase, % at 12.5 µM | actives 2% (n = 350,000) | AID 602393; in the data active = activation above about 40%;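 note: 0% = median of the plate's neutral control wells and 100% = double that signal; a rise in the Bmi1 reporter signal indicates esBAF inhibition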
ssDAF-12 act: activates DAF-12 receptor from parasite S. stercoralis. HEK293 ssDAF-12/GRIP1 lit1-tk-luc reporter, luminescence; % of 3 µM dafachronic acid response. activation, % at 6.8 µM. actives 1% (n = 370,000);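 active = activation above the mean over all tested compounds plus 3 SD, cut at about 0.9% in these data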;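 note: 0% = DMSO-only wells and 100% = 3 µM delta7-dafachronic acid wells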
hcDAF-12 act: activators of H. contortus DAF-12 nuclear receptor. HEK293 hcDAF-12 lit1-tk-luc reporter, luminescence; 0% DMSO, 100% Δ7-dafachronic acid. activation, % at 6.8 µM. actives 1.4% (n = 370,000);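 active = activation above the mean of all tested compounds plus 3 SD, cut at about 5.5% in these data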;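 note: 100% = response to 3 µM Δ7-dafachronic acid high control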
Wnt bcat act: Wnt/beta-catenin pathway activation; Wnt/beta-catenin reporter cell assay, activator, plate reader; activation, % at 9.35 µM; actives 1.2% (n = 300,000); in the data active = activation above about 30%, passing the limit was not always enough;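 note: 0% = neutral control wells and 100% = positive control wells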
DAX1 StAR inh: DAX1 (NR0B1) inhibition, primary screen; HEK293T StAR-luciferase reporter, SF-1/DAX-1 repression relief; inhibition, % at 6.8 µM; actives 1.1% (n = 370,000);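 active = inhibition above the mean over all tested compounds plus 3 SD, cut at about 3.6% in these data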;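 note: 0% = DAX-1 cells with DMSO and 100% = cells lacking DAX-1 with DMSO; higher inhibition means more luminescence from relief of DAX-1 repression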
DAX1 conf: confirmation of human DAX1 (NR0B1) inhibitors; shares compounds with DAX1 StAR inh; HEK293T StAR-promoter luciferase reporter, SF-1/DAX-1 repression; inhibition, % at 6.8 µM; actives 87% (n = 2,400);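 active = inhibition above the average of every tested compound plus 3 SD, cut at about 3.8% in these data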;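 note: 0% = DAX-1 cells with DMSO and 100% = no DAX-1 control cells with DMSO; active compounds raise luminescence by relieving repression of the StAR reporter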
Target sequence (P51843 whole entry, looked up): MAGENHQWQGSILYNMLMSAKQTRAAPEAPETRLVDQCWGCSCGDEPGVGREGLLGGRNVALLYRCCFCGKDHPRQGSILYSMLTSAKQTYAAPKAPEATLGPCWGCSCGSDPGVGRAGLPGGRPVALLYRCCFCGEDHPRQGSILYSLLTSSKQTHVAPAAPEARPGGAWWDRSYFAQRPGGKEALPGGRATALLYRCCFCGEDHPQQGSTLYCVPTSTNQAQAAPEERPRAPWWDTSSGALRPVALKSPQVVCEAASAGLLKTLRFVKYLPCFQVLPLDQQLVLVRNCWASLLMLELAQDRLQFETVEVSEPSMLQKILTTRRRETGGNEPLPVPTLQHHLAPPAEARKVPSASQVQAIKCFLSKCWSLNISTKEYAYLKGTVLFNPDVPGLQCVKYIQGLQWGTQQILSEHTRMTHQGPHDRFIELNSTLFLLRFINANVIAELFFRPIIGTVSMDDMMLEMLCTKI
SF1 AF2mut Luc: nonselective inhibitor or artifact in SF-1 mutant DAX1 counter-screen; inhibition, % at 6.8 µM; AID 652136; HEK293 StAR-luciferase, SF-1 AF2 mutant, luminescence; actives 78% (n = 2,400); shares compounds with DAX1 StAR inh;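 active = inhibition above the mean of all tested compounds plus 3 SD, cut at about 3% in these data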;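 note: 0% = DAX-1 transfected cells with DMSO and 100% = cells without DAX-1 with DMSO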
Numbers without * were called inactive; ? = inconclusive; . = no result shown.

SMILES | hgDAF12 agonist | esBAF inh | ssDAF-12 act | hcDAF-12 act | Wnt bcat act | DAX1 StAR inh | DAX1 conf | SF1 AF2mut Luc
COc1ccc(C2=NN(S(=O)(=O)c3ccccc3)C(c3ccccc3)C2)cc1 (configuration not stated) | 0 | 9 | -1 | 0 | 4 | 0 | . | .
O=C(Nc1ccc(Cl)cn1)c1ccc2nccnc2c1 | 7 | . | 1.6* | 1 | 37* | 6.4* | 4.5* | 2
Nc1cccc2cc(-c3ccccc3)oc12 | 7 | 91* | 0 | 2 | -2 | 5.3* | 6.5* | 5.6*
CCCCCCC#Cc1ccc2c(c1)COc1c3ccccc3nn1-2 | 3 | 40 | 0 | 0 | 19 | 0 | . | .
CCOc1ccc(NS(=O)(=O)c2ccc(C(=O)NCC(c3ccc(OC)cc3)N3CCCC3)cc2)cc1 (configuration not stated) | 0 | . | 0 | 0 | -2 | 7.5* | 7.0* | 4.9*
CO[C@@H]1CN(C)C(=O)c2cc(NC(=O)C3CCOCC3)ccc2OC[C@@H](C)N(Cc2cccnc2)C[C@@H]1C | . | -6 | . | . | . | . | . | .
Cc1ccc(NC(=O)C(=O)NCCCN2CCCC2=O)cc1 | 12* | . | 0 | 5 | 43* | 6.5* | 9.7* | 6.5*
CCCN1CCN(CCCNC(=O)c2ccc3nc(N4CCC(C)CC4)sc3c2)CC1 | 10 | 55* | 0 | 5 | 12 | 6.0* | 9.2* | 4.8*
Cc1ccc(NC(=O)CSc2ccc(S(=O)(=O)N3CCCC3)cn2)cc1F | -2 | 2 | -1 | -1 | -1 | 5.9* | -5 | 0
C[C@H]1CN([C@@H](C)CO)S(=O)(=O)c2ccc(-c3ccncc3)cc2O[C@H]1CN(C)C(=O)CC1CC1 | . | 1 | . | . | . | . | . | .
CCOC(=O)[C@]12CCCC=C1N(Cc1ccc3c(c1)OCO3)C(=O)[C@H](CC(=O)NCc1cccc3ccccc13)C2 | 3 | . | -1 | -1 | -4 | 6.2* | 0 | 2
CC(C)C#Cc1ccc2c(c1)O[C@@H](CN(C)Cc1cccnc1)[C@H](C)CN([C@@H](C)CO)S2(=O)=O | . | 1 | . | . | . | . | . | .
O=C(Nc1ccccc1F)N[C@H]1C=C[C@H](CC(=O)N2CCCCC2)O[C@@H]1CO | . | 0 | . | . | . | . | . | .
O=C(C[C@@H]1CC[C@@H](NC(=O)Nc2ccc(F)cc2)[C@@H](CO)O1)NCc1ccccn1 | . | -3 | . | . | . | . | . | .
O=C(N/N=C/c1ccc(OC(=O)c2cccs2)cc1)c1ccccn1 | 7 | . | 0 | 5 | 28 | 6.9* | 8.1* | 4.7*
O=C(O)c1ccccc1NN=Cc1ccccc1 | 10 | . | 0 | 3 | 61* | 5.6* | 9.3* | 5.9*
O=C(Nc1ccc(Cl)cc1)Nc1ccc2c(c1)OCO2 | 12* | 60* | 0 | 5.7* | 38* | 6.4* | 8.7* | 6.6*
Cc1ccc2nc(-c3ccc(F)cc3)c(Cc3cccc(Cl)c3)n2c1 | 9 | 48* | 0 | 3 | 24 | 9.6* | 7.5* | 4.3*
C[C@H](CO)N1C[C@H](C)[C@@H](CN(C)C(=O)Nc2ccc(C(F)(F)F)cc2)OCCCC[C@H](C)Oc2ccc(NS(=O)(=O)c3cccs3)cc2C1=O | . | -6 | . | . | . | . | . | .
NC(=O)CCn1c2ccccc2c2ccccc21 | 0 | . | 0 | 0 | -3 | -1 | . | .
COc1nc(-c2ccc(C)cc2)ccc1-c1noc(-c2ccco2)n1 | 2 | 9 | -1 | 0 | . | -1 | . | .
Cc1ccccc1Nc1nc(N)nc(CSc2ccc(F)cc2)n1 | 12* | ? | 1 | 5 | 17 | 6.7* | 11* | 4.6*
CC(=O)N1CC[C@@H]2[C@H]1c1cc(C#Cc3cccnc3)ccc1N[C@@H]2CO | . | 2 | . | . | . | . | . | .
O=C(C1CCC1)N1CCCCN2[C@H](CO)[C@@H](c3ccc(-c4cccc(F)c4)cc3)[C@@H]2C1 | . | -2 | . | . | . | . | . | .
